PERK inh: inhibitors of human PERK kinase | Q9NZJ5 | CHO PERK-DD fusion, SEAP luminescence translation reporter | inhibition, % at 5.6 µM | 0.17% of 220,000 active;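 active = inhibition above the mean inhibition of all tested compounds plus 3 SD, set separately per screening campaign, cut at about 2.9% in these data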;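 note: PERK kinase domain activated by AP20187 dimerizer at 100 nM; 0% = DMSO with dimerizer and 100% = rapamycin at 8.4 µM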
PfM18AAP inh-1: blocks P. falciparum M18 aspartyl aminopeptidase; 1.2% of 290,000 active; inhibition, % at 7.35 µM; recombinant PfM18AAP, H-Glu-NHMec fluorogenic cleavage; AID 1822;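 active = inhibition above the campaign mean inhibition over all tested compounds plus 3 SD, cut at about 28% in these data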;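 note: 0% = plate median of test compound wells and 100% = 2 mM ZnCl2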
PABP FP inh: blocks human PABP binding to poly(A) RNA | fluorescence polarization | inhibition, % at 35 µM | 1% of 290,000 active;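 note: calls also rest on retests at 20 µM and on dose response follow-up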
PABP1 MLLE inh: blocks PAM2 peptide binding to the PABP1 MLLE domain. GST-MLLE / FITC-PAM2 fluorescence polarization. inhibition, % at 20 µM. 0.36% of 360,000 active; in the data active = inhibition above about 35%, passing the limit was not always enough;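 note: plate controls were DMSO wells with GST-MLLE for no effect and wells lacking GST-MLLE protein for full effect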
eIF4H inh: inhibitors of RNA binding by human eIF4H | Q15056 | inhibition, % at 35 µM | eIF4H fluorescence polarization binding assay | 0.94% of 290,000 active;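 note: calls also rest on retests at 20 µM and on dose response follow-up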
eIF4E-4G inh: eIF4E/eIF4G interaction inhibition in translation initiation; P63073+Q04637; TR-FRET eIF4E-eIF4GI(517-606) binding, 2 h; inhibition, % at 21.7 µM; 0.37% of 220,000 active; AID 782;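 active = inhibition above about 30%, limit read from the data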;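 note: 0% = full FRET control wells and 100% = background wells lacking eIF4GI fragment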
PfM18AAP inh-2: confirmation of Plasmodium falciparum M18 aspartyl aminopeptidase inhibitors. shares compounds with PfM18AAP inh-1. recombinant PfM18AAP, H-Glu-NHMec fluorogenic cleavage. inhibition, % at 7.35 µM. 28% of 2,400 active. AID 2170;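 active = mean inhibition over replicate wells above the hit cutoff set for the earlier primary screen, cut at about 29% in these data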;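 note: 0% = median of test compound wells and 100% = 2 mM ZnCl2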
CTSL1 counter: Cathepsin L (human) inhibition, confirmation | inhibition, % at 5.96 µM | purified cathepsin L1, Z-Leu-Arg-MCA fluorescence | shares compounds with PfM18AAP inh-1 | 2,400 tested, under 10 active | AID 2178;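 active = average inhibition across replicates above the hit cutoff set in the earlier primary screen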;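 note: 0% = median of test compound wells and 100% = Z-Phe-Ala-diazomethylketone 1 µM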
Target sequence (P07711 whole entry, looked up): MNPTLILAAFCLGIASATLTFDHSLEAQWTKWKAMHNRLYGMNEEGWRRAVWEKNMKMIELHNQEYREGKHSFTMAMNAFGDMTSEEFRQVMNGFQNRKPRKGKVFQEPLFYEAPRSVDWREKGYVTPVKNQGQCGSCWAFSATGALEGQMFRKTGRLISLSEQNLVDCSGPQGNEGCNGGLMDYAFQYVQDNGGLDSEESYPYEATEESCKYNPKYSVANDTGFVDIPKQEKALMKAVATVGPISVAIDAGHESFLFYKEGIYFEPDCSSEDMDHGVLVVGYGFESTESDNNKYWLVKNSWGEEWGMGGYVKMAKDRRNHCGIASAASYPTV
The depositor's hits bear a star. Only some compounds are listed: those with a hit (about 2.4% of all), similar ones and a draw of the others. Unless noted, the rule behind the calls is not given here.

`CCOC(=O)C1CCCN(C(=O)C(CCSC)NC(=O)COc2ccccc2)C1` (centres undefined) gave PABP1 MLLE inh 5.
NC(=S)NNC(=O)Nc1ccc(Cl)c(Cl)c1 was read as PERK inh 1, PfM18AAP inh-1 35*, PABP FP inh 0, PABP1 MLLE inh -34, eIF4H inh 8, eIF4E-4G inh -6, PfM18AAP inh-2 14 and CTSL1 counter 2.
For CCCCn1c(N)c(N(CC(C)C)C(=O)CCC2CCCCC2)c(=O)[nH]c1=O the results were PfM18AAP inh-1 -7, PABP FP inh -6, PABP1 MLLE inh -19 and eIF4H inh 2.
`COc1ccc(/C=N/Nc2nc3ccccc3o2)cc1O` gave PERK inh 1, PfM18AAP inh-1 50*, PABP FP inh 13, PABP1 MLLE inh -13, eIF4H inh 1, eIF4E-4G inh -2, PfM18AAP inh-2 -33 and CTSL1 counter 5.
COC(=O)c1c(NC(=O)Nc2ccc(Cl)cc2)sc(C)c1C was read as PERK inh 0, PfM18AAP inh-1 13, PABP FP inh -3, PABP1 MLLE inh -4, eIF4H inh -4 and eIF4E-4G inh -15.
For NC(=O)C1CCN(C(=O)COc2ccc(Nc3ccccc3)cc2)CC1 the results were PERK inh 1, PfM18AAP inh-1 34*, PABP FP inh -12, PABP1 MLLE inh 11, eIF4H inh -1, eIF4E-4G inh 96*, PfM18AAP inh-2 -28 and CTSL1 counter 0.
O=S(=O)(Nc1ccccc1)c1ccc(Oc2ncc(C(F)(F)F)cc2Cl)cc1 was read as PERK inh 1, PfM18AAP inh-1 -5, PABP FP inh -8, PABP1 MLLE inh -8 and eIF4H inh -10.
`Cc1[nH]nc2c1[C@@H](c1ccccc1[N+](=O)[O-])C(C#N)=C(N)O2` gave PfM18AAP inh-1 36*, PABP FP inh 8, PABP1 MLLE inh 2, eIF4H inh 9, PfM18AAP inh-2 10 and CTSL1 counter 3.
For O=C1NC(=S)CN1c1ccccc1 the results were PERK inh 1, PfM18AAP inh-1 42*, PABP FP inh 4, PABP1 MLLE inh 57*, eIF4H inh 13, eIF4E-4G inh 1, PfM18AAP inh-2 13 and CTSL1 counter -4.
O=C(CCc1ccc(O)c(O)c1)N/N=C/c1cc2c(cc1[N+](=O)[O-])OCO2 was read as PfM18AAP inh-1 76*, PABP FP inh 61*, PABP1 MLLE inh 15, eIF4H inh 94*, PfM18AAP inh-2 51* and CTSL1 counter -1.
`Cc1ccc(C(=O)Nn2cnnc2)cc1S(=O)(=O)N1CCOCC1` gave PERK inh 1, PfM18AAP inh-1 51*, PABP FP inh 0, PABP1 MLLE inh 7, eIF4H inh -14, eIF4E-4G inh -16, PfM18AAP inh-2 44* and CTSL1 counter -4.
For O=C1[C@@H]2Cc3c([nH]c4ccccc34)C(c3ccccc3)N2C(=O)CN1C1CCN(Cc2ccccc2)CC1 (some centres undefined) the results were PfM18AAP inh-1 41*, PABP FP inh -7, PABP1 MLLE inh 0, eIF4H inh -8, PfM18AAP inh-2 -46 and CTSL1 counter 2.
`COc1cc(/C=C2\S/C(=N/S(=O)(=O)Cc3ccccc3)NC2=O)c([N+](=O)[O-])cc1OC` gave PERK inh 1, PfM18AAP inh-1 22, PABP FP inh 24, PABP1 MLLE inh 23, eIF4H inh 1 and eIF4E-4G inh -3.
`CC(=O)Nc1cccc(-c2nnc(SCc3ccccc3C#N)n2C)c1` gave PERK inh 0, PfM18AAP inh-1 -5, PABP FP inh 3, PABP1 MLLE inh -11, eIF4H inh 8 and eIF4E-4G inh 2.
For O=C(Cc1cnn(-c2ccccc2)c1)c1ccc(O)c(O)c1O the results were PERK inh -1, PfM18AAP inh-1 38*, PABP FP inh 54*, PABP1 MLLE inh 21, eIF4H inh 86*, eIF4E-4G inh 5, PfM18AAP inh-2 11 and CTSL1 counter -10.
Screening COc1ccc(-n2c(SCC#N)nc3c(sc(=S)n3-c3ccccc3)c2=O)c(OC)c1 returned PfM18AAP inh-1 35*, PABP FP inh 6, PABP1 MLLE inh 25, eIF4H inh -3, PfM18AAP inh-2 23 and CTSL1 counter 3.
Screening Cc1cc(C)n2cc(CSc3nnc(SCc4cn5c(C)cc(C)nc5n4)s3)nc2n1 returned PERK inh 1, PfM18AAP inh-1 6, PABP FP inh -3, eIF4H inh -9 and eIF4E-4G inh -4.
`O=C(c1cc2c(s1)CCCC2)N1CCN(Cc2ccc3c(c2)OCO3)CC1` gave PERK inh -2, PfM18AAP inh-1 1, PABP FP inh 12, PABP1 MLLE inh 4, eIF4H inh -12 and eIF4E-4G inh 10.
O=C(NCc1ccc(OC(F)(F)F)cc1)C1CC(c2cccc(F)c2)=NO1 (centres undefined) was read as PABP FP inh -2, PABP1 MLLE inh 8, eIF4H inh 5 and eIF4E-4G inh -2.
Screening CCCCN(C(=O)c1nn(C)c(=O)c2ccccc12)c1c(N)n(CC(C)C)c(=O)[nH]c1=O returned PABP1 MLLE inh -16.
`O=C(CSc1ncn[nH]1)Nc1ccc([N+](=O)[O-])cc1Br` gave PERK inh 1, PfM18AAP inh-1 67*, PABP FP inh 12, PABP1 MLLE inh 6, eIF4H inh -9, eIF4E-4G inh 8, PfM18AAP inh-2 79* and CTSL1 counter -2.
Screening CN1/C(=C/C=N/n2cnnc2)C(C)(C)c2ccccc21 returned PERK inh -1, PfM18AAP inh-1 27, PABP FP inh 0, PABP1 MLLE inh 7, eIF4H inh 1 and eIF4E-4G inh -2.
COc1ccc(C(c2c(C)[nH][nH]c2=O)c2c(C)[nH][nH]c2=O)cc1Br was read as PfM18AAP inh-1 36*, PABP FP inh 8, PABP1 MLLE inh -40, eIF4H inh -14, PfM18AAP inh-2 15 and CTSL1 counter 3.
Cc1ccc(C(=O)NCc2ccccn2)c(Cl)c1 was read as PERK inh 1, PfM18AAP inh-1 1, PABP FP inh -7, PABP1 MLLE inh 8, eIF4H inh 4 and eIF4E-4G inh 3.
CC(C)c1ccc(OCc2ccc(C(=O)N3CCN(c4ccccn4)CC3)cc2)cc1 was read as PERK inh 0, PfM18AAP inh-1 1, PABP FP inh 4, PABP1 MLLE inh 3, eIF4H inh -10 and eIF4E-4G inh 5.
Screening COc1cccc(N2CCN(C(=O)c3[nH]c(C)c(C(C)=O)c3C)CC2)c1 returned PERK inh -2, PfM18AAP inh-1 1, PABP FP inh -1, PABP1 MLLE inh 9, eIF4H inh 2 and eIF4E-4G inh -5.
